From PubChem BioAssay (NCI)
The panel holds about 79,000 compounds, 15% with a hit somewhere; the sample as a whole holds those more often. Active and inactive are the calls of the source. No stated cut-off is given here; in the data, active means growth inhibition above about 70%; inactive means the rest.

What was measured:
[1] = NCI Yeast Anticancer Drug Screen. Data for the rad50 strain (AID 155);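 further: 0% = growth of vehicle-only cultures of the same strain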; settings: S. cerevisiae rad50 strain growth inhibition, stronger effect = higher value
Procedure, shortened: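 Yeast carrying a defined DNA repair defect were exposed to test compounds, and growth was compared with vehicle-treated controls to give percent inhibition.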

[2] = NCI Yeast Anticancer Drug Screen. Data for the mec2-1 strain (AID 157); settings: S. cerevisiae mec2-1 strain, stronger effect = higher value
Procedure, shortened: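 Compounds were applied to mec2-1 yeast cells. Their growth was then compared with that of vehicle-treated cultures to give growth inhibition.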

[3] = NCI Yeast Anticancer Drug Screen. Data for the sgs1 mgt1 strain (AID 161);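 further: 0% = growth of cultures given vehicle only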; settings: S. cerevisiae sgs1 mgt1 strain, stronger effect = higher value
Procedure, shortened: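 This yeast growth screen uses a strain with defined DNA-repair lesions; compound-treated growth is compared with vehicle-treated growth.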

[4] = NCI Yeast Anticancer Drug Screen. Data for the cln2 rad14 strain (AID 165);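 further: 0% = growth equal to vehicle treated cultures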; settings: S. cerevisiae cln2 rad14 strain, stronger effect = higher value
Procedure, shortened: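 Strain: cln2 rad14 yeast, altered in cell cycle control and DNA damage repair. Read-out: growth inhibition vs vehicle.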

[5] = NCI Yeast Anticancer Drug Screen. Data for the bub3 strain (AID 167); settings: S. cerevisiae bub3 mutant strain, stronger effect = higher value
Procedure, shortened: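 Compounds were applied to a genetically altered yeast strain carrying a cell-cycle control defect. Growth inhibition was scored against vehicle-treated controls.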

[6] = NCI Yeast Anticancer Drug Screen. Data for the mlh1 rad18 strain (AID 175); settings: S. cerevisiae mlh1 rad18 strain growth inhibition, stronger effect = higher value
Procedure, shortened: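 A repair-deficient yeast strain is exposed to test compound, and growth is scored relative to vehicle-treated controls.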

[7] = at 5.0 µM (retest, dose inferred, filed as 0.5)
[8] = at 50.0 µM (retest, dose inferred, filed as 5.0)

Measured: growth inhibition

CN(C)CCCNc1cc(O)c2c(c1O)C(=O)c1ccccc1C2=O
inactive: [1]; [7] 22% | [2]; [7] 18% | [3]; [7] 26% | [4]; [7] -16% | [5]; [7] 13% | [6]; [7] 16%
active: [1]; [8] 98% | [1]; at 50.0 µM 99.2% | [2]; [8] 94% | [2]; at 50.0 µM 97.6% | [3]; [8] 96% | [3]; at 50.0 µM 98.3% | [4]; [8] 94% | [4]; at 50.0 µM 94.8% | [5]; [8] 97% | [5]; at 50.0 µM 98.3% | [6]; [8] 98% | [6]; at 50.0 µM 99%

CCCCCN(CCC)CCCCCCCCCN1CCCc2cc(OC)ccc21
active: [1]; at 50.0 µM 97.3% | [2]; at 50.0 µM 97.7% | [4]; at 50.0 µM 97% | [5]; at 50.0 µM 91% | [6]; at 50.0 µM 98%
inactive: [1]; [7] -8% | [1]; [8] -2% | [2]; [7] -6% | [2]; [8] -7% | [3]; [7] 2% | [3]; [8] 2% | [3]; at 50.0 µM 62.9% | [4]; [7] -7% | [4]; [8] -10% | [5]; [7] -4% | [5]; [8] -3% | [6]; [7] -5% | [6]; [8] -5%

COc1ccc(N2C(=O)C(=O)N(c3ccccc3[N+](=O)[O-])C2=S)cc1
inactive: [1]; [7] 16% | [2]; [7] -10% | [3]; [7] 7% | [4]; [7] 16% | [5]; [7] 7% | [6]; [7] 3%
active: [1]; [8] 99% | [1]; at 50.0 µM 86.3% | [2]; [8] 96% | [2]; at 50.0 µM 90% | [3]; [8] 98% | [3]; at 50.0 µM 86.2% | [4]; [8] 94% | [4]; at 50.0 µM 72.2% | [5]; [8] 98% | [5]; at 50.0 µM 78.2% | [6]; [8] 98% | [6]; at 50.0 µM 83.9%

COC1=C(OC)C(=O)C(SCc2ccco2)=CC1=O
inactive: [1]; [7] 37% | [1]; at 50.0 µM 50.6% | [2]; [7] 29% | [3]; [7] 53% | [4]; [7] 51% | [4]; at 50.0 µM 36.9% | [5]; [7] 56% | [5]; at 50.0 µM 62.1% | [6]; [7] 28% | [6]; at 50.0 µM 65%
active: [1]; [8] 98% | [2]; [8] 99% | [2]; at 50.0 µM 73.3% | [3]; [8] 99% | [3]; at 50.0 µM 77.3% | [4]; [8] 90% | [5]; [8] 99% | [6]; [8] 77%

COC(=O)C1=Cc2cc3c(cc2[C@H](c2ccc4c(c2)OCO4)C1C(=O)OC)OCO3 (stereo partly drawn)
active: [5]; [8] 70% | [5]; at 50.0 µM 71.4%
inactive: [1]; [7] 2% | [1]; [8] 26% | [1]; at 50.0 µM 48.6% | [2]; [7] -5% | [2]; [8] 20% | [2]; at 50.0 µM 33.9% | [3]; [7] 3% | [3]; [8] 40% | [3]; at 50.0 µM 47.5% | [4]; [7] 0% | [4]; [8] 40% | [4]; at 50.0 µM 37% | [5]; [7] 26% | [6]; [7] 2% | [6]; [8] 23% | [6]; at 50.0 µM 56.8%

COc1ccc2c3c(c4cc(OC)c(OC)cc4c2c1)CN1CCC[C@H]1[C@@H]3O
active: [1]; [8] 99% | [1]; at 50.0 µM 89.4% | [2]; [8] 99% | [2]; at 50.0 µM 90.6% | [3]; [7] 97% | [3]; [8] 98% | [3]; at 50.0 µM 91.1% | [4]; [7] 90% | [4]; [8] 97% | [4]; at 50.0 µM 88.2% | [5]; [7] 95% | [5]; [8] 98% | [5]; at 50.0 µM 89.7% | [6]; [7] 98% | [6]; [8] 97% | [6]; at 50.0 µM 89.2%
inactive: [1]; [7] 19% | [2]; [7] 7%
